Reference: PubChem BioAssay (EPA / NIEHS)
Records with an inconclusive call do not appear. Calls of active or inactive are those of the source. The calls were made as follows, unless noted: active = hit-call score of the fitted dose curve at least 0.9, where 1 is the maximum; inactive = score below 0.9.

Tests used:
[1] = biological target: Paired box protein Pax-6 (Homo sapiens) (UniProt P26367); assay: ATG_Pax6_CIS: Attagene CIS-FACTORIAL HepG2 Assay for human Paired Box 6 (PAX6) (AID 2282956); details: HepG2 CIS-FACTORIAL PAX6 reporter transcription, RNA readout; actives raise or lower the signal
Sequence of Paired box protein Pax-6 (Homo sapiens) (P26367 whole entry, looked up): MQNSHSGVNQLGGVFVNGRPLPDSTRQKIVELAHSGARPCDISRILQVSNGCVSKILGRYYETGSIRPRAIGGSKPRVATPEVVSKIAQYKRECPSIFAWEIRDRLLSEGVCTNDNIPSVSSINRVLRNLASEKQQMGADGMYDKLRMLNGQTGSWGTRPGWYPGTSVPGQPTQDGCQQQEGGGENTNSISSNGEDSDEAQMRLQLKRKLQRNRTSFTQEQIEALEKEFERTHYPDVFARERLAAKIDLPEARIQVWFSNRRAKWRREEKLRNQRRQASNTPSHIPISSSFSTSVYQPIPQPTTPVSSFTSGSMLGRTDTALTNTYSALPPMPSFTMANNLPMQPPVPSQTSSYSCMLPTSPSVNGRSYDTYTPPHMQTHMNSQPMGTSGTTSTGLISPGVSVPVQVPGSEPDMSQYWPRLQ
Summary of the method: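 Readout: reporter transcript fluorescence after RT-PCR and capillary electrophoresis. Cells: HepG2, transiently transfected with cis-regulated MRTUs. Exposure 24 h. Gain or loss of signal fitted bidirectionally relative to DMSO.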

[2] = ATG_PPRE_CIS: Attagene CIS-FACTORIAL HepG2 Assay for human Peroxisome Proliferator-activated Response Element (PPRE) (AID 2282958); details: HepG2 PPRE cis-element reporter, Attagene transcription factor profiling; actives raise or lower the signal
Summary of the method: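 HepG2 cells are transiently transfected with multiplexed cis-promoter reporter units to report endogenous PPAR activity. After 24 h dosing, reporter mRNA is read by RT-PCR and capillary electrophoresis. Fitting is bidirectional against DMSO.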

[3] = ATG_RORE_CIS: Attagene CIS-FACTORIAL HepG2 Assay for human RAR-related Orphan Receptor Element (RORE) (AID 2282959); details: HepG2 Attagene cis-factorial RORE reporter, mRNA; actives raise or lower the signal
Summary of the method: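 HepG2 cells carrying transiently transfected cis-regulated reporter units; RORE-driven reporter mRNA quantified 24 h post-dosing by RT-PCR, 6-FAM primer extension, HpaI digestion and capillary electrophoresis. Bidirectional fit versus DMSO.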

[4] = ATG_Sox_CIS: Attagene CIS-FACTORIAL HepG2 Assay for human SRY-box transcription factor (SOX) (AID 2282960); details: HepG2 Attagene cis-factorial SOX reporter, mRNA; actives raise or lower the signal
Summary of the method: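 HepG2 cells transiently transfected with multiple cis-regulated reporter units, then dosed for 24 h. Reporter mRNA quantified by RT-PCR, fluorescent labelling, HpaI digestion and capillary electrophoresis; bidirectional fit versus DMSO.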

[5] = biological target: Transcription factor Sp1 (Homo sapiens) (UniProt P08047); assay: ATG_Sp1_CIS: Attagene CIS-FACTORIAL HepG2 Assay for human Specificity Protein 1 (Sp1) (AID 2282961); details: HepG2 Sp1 cis-reporter transcription, actives raise or lower the signal
Sequence of Transcription factor Sp1 (Homo sapiens) (P08047 whole entry, looked up): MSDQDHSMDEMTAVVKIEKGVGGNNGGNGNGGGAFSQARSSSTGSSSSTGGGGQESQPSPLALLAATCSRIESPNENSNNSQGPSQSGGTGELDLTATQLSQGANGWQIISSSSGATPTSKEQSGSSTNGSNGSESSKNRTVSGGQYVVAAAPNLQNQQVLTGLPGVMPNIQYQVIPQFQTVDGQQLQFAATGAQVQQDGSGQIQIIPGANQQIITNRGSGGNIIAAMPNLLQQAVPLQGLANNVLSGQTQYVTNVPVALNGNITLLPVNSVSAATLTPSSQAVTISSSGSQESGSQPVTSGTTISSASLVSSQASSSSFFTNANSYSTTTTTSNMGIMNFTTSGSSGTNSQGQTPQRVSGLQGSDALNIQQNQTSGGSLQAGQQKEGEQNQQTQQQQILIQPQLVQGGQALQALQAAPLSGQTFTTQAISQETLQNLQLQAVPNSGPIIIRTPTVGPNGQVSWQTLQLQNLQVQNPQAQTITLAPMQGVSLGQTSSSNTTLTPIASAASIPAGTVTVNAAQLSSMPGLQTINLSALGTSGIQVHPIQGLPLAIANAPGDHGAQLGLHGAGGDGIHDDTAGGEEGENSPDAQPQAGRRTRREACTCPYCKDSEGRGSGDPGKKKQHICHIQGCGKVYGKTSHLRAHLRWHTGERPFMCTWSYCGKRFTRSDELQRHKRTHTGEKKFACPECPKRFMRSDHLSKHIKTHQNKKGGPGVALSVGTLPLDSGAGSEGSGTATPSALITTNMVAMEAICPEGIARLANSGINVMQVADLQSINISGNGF
Summary of the method: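 HepG2 cells transiently transfected with multiplexed cis-regulated reporter constructs, chemical exposure 24 h. Reporter mRNA quantified by RT-PCR with capillary electrophoresis; bidirectional fit relative to DMSO.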

[6] = ATG_SREBP_CIS: Attagene CIS-FACTORIAL HepG2 Assay for human Sterol Regulatory Element Binding (SREBP) (AID 2282962); details: HepG2 Attagene cis-factorial SREBP reporter, mRNA; actives raise or lower the signal
Summary of the method: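 Readout: fluorescent reporter-transcript peaks resolved by capillary electrophoresis after RT-PCR. Cells were human HepG2 carrying transfected cis-promoter reporter constructs, dosed for 24 h. Gain or loss of signal was fitted against DMSO controls.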

[7] = biological target: Signal transducer and activator of transcription 3 (Homo sapiens) (UniProt P40763); assay: ATG_STAT3_CIS: Attagene CIS-FACTORIAL HepG2 Assay for human Signal Transducer and Activator of Transcription 3 (STAT3) (AID 2282963); details: HepG2, Attagene cis-factorial STAT3 reporter transcription; actives raise or lower the signal
Sequence of Signal transducer and activator of transcription 3 (Homo sapiens) (P40763 whole entry, looked up): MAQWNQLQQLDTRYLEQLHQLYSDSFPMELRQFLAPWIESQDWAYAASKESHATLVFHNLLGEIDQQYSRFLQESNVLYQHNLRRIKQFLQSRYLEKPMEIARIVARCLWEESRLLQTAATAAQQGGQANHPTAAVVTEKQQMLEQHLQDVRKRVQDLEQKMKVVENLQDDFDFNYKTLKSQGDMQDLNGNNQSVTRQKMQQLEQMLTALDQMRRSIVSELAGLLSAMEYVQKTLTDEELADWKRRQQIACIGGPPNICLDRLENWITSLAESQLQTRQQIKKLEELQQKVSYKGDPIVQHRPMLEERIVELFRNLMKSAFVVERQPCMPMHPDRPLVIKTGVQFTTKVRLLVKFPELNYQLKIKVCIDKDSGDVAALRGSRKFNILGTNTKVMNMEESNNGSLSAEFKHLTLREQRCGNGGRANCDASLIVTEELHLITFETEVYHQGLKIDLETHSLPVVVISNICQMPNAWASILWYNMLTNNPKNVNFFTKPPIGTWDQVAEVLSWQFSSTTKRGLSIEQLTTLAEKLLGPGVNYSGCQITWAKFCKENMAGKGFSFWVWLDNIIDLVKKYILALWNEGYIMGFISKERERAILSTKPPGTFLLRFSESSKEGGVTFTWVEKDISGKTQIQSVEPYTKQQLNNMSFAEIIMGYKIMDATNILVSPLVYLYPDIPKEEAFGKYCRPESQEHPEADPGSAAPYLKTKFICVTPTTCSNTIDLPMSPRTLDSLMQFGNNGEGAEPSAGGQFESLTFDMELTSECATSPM
Summary of the method: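 Cis-factorial format: endogenous transcription factors in HepG2 drive transfected reporter units. After 24 h treatment, reporter RNA was reverse-transcribed, amplified, FAM-labelled and HpaI-digested before CE analysis; activity scored in both directions against DMSO.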

[8] = ATG_TA_CIS: Attagene CIS-FACTORIAL HepG2 Assay for human TA Basal Promoter (AID 2282964); details: HepG2 Attagene CIS-factorial TA basal promoter reporter; actives raise or lower the signal
Summary of the method: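 Background internal-marker endpoint from a 52-component HepG2 cis-reporter panel. Cells treated 24 h; reporter transcripts quantified via RT-PCR and CE fluorescence against DMSO baseline.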

[9] = ATG_TCF_b_cat_CIS: Attagene CIS-FACTORIAL HepG2 Assay for human T-Cell-Factor with beta-catenin (TCF/b-cat) (AID 2282965); details: HepG2 TCF/beta-catenin cis-reporter transcription, actives raise or lower the signal
Summary of the method: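 Endogenous transcription factor activity is captured through cis-promoter reporter constructs transiently introduced into human HepG2 liver cells. Induced reporter mRNA is measured after 24 h and fitted bidirectionally relative to DMSO.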

[10] = ATG_TAL_CIS: Attagene CIS-FACTORIAL HepG2 Assay for human TAL Basal Promoter (AID 2282966); details: HepG2 Attagene cis-factorial TAL promoter reporter; actives raise or lower the signal;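 also: background control endpoint measuring basal TAL promoter reporter mRNA not a specific factor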
Summary of the method: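 Endogenous transcription-factor activity is sensed in HepG2 cells through transfected cis-promoter reporter constructs. After 24 h dosing, reporter transcripts are quantified by RT-PCR and capillary electrophoresis. Gain or loss of signal is fitted relative to DMSO.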

[11] = ATG_TGFb_CIS: Attagene CIS-FACTORIAL HepG2 Assay for human Transforming Growth Factor (TGF) (AID 2282967); details: HepG2 Attagene CIS TGFb reporter, mRNA transcription; actives raise or lower the signal
Summary of the method: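 Liver HepG2 line, cis-factorial reporter panel, 24 h dosing. Quantitation: RT-PCR products labeled with 6-FAM, cut with HpaI, resolved by capillary electrophoresis; DMSO-referenced bidirectional analysis.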

[12] = biological target: X-box-binding protein 1 (Homo sapiens) (UniProt P17861); assay: ATG_Xbp1_CIS: Attagene CIS-FACTORIAL HepG2 Assay for human X-box Binding Protein 1 (XBP1) (AID 2282972); details: HepG2 XBP1 cis-element reporter, Attagene multiplex; actives raise or lower the signal
Sequence of X-box-binding protein 1 (Homo sapiens) (P17861 whole entry, looked up, the tested form may be a part): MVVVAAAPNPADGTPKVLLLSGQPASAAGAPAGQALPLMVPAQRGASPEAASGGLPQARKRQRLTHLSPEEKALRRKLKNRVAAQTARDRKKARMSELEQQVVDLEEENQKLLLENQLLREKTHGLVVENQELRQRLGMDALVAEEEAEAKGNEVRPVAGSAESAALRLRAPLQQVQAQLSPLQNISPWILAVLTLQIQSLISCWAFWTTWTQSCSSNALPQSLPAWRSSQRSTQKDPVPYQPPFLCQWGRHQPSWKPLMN
Summary of the method: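 Read-out: fluorescent reporter mRNA fragments resolved by capillary electrophoresis after RT-PCR. Human HepG2 liver cells carried transfected cis-promoter reporter units and were exposed to chemicals for 24 hours. Gain or loss of signal fitted relative to DMSO baseline.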

[13] = ATG_VDRE_CIS: Attagene CIS-FACTORIAL HepG2 Assay for human Vitamin D Receptor Element (VDRE) (AID 2282968); details: HepG2 VDRE cis-reporter transcription, actives raise or lower the signal
Summary of the method: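 Measures endogenous factor activity through cis-element-driven reporter transcripts in transiently transfected HepG2. Cells are treated 24 h; reporter mRNA is quantified by RT-PCR and capillary electrophoresis; fitting is bidirectional.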

[14] = biological target: Steroid hormone receptor ERR1 (Homo sapiens) (UniProt P11474); assay: ATG_ERRa_TRANS: Attagene TRANS-FACTORIAL HepG2 Assay for human Estrogen-Related Receptor alpha (ERRa) (AID 2282971; active = hit-call score of the fitted dose curve at least 0.9, where 1 is the maximum); details: HepG2 Attagene TRANS reporter, ERRa transactivation
Sequence of Steroid hormone receptor ERR1 (Homo sapiens) (P11474 whole entry, looked up, the tested form may be a part): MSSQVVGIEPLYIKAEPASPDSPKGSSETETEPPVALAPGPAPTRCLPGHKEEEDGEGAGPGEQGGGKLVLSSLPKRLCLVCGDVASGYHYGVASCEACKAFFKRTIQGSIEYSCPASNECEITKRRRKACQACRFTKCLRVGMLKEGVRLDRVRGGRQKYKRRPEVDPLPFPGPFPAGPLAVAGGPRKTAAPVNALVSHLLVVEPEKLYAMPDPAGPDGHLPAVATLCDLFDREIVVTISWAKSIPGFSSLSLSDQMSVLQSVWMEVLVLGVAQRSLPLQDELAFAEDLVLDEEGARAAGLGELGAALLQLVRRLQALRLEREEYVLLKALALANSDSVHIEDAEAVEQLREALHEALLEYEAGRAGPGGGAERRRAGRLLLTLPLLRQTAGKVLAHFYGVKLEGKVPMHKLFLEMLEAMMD
Summary of the method: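 HepG2 cells were transiently transfected with multiple GAL4-UAS reporter units, then dosed with compound for 24 h. Total RNA was reverse-transcribed, reporter cDNA PCR-amplified and fluorescently labelled, and fragments resolved by capillary electrophoresis; induction was compared with DMSO.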

[15] = ATG_GAL4_TRANS: Attagene TRANS-FACTORIAL HepG2 Assay for GAL4 (Internal Marker) (AID 2282976; active = hit-call score of the fitted dose curve at least 0.9, where 1 is the maximum); details: HepG2 Attagene TRANS GAL4 internal marker reporter
Summary of the method: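 Fluorescence from capillary electrophoresis of labelled RT-PCR products quantifies reporter mRNA induction after 24 h dosing of HepG2 cells carrying transfected GAL4-UAS reporter transcription units. Vehicle DMSO serves as baseline.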

[16] = ATG_M_19_TRANS: Attagene TRANS-FACTORIAL HepG2 Assay for M19 Transcription Factor (Internal Marker) (AID 2282974; active = hit-call score of the fitted dose curve at least 0.9, where 1 is the maximum); details: HepG2 Attagene TRANS-FACTORIAL M19 internal marker reporter
Summary of the method: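 HepG2 transiently transfected with GAL4-UAS multiplex reporter constructs, exposed 24 h; reporter RNA quantified by RT-PCR, 6-FAM labeling, HpaI digestion and capillary electrophoresis; internal background marker fitted upward versus DMSO.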

[17] = biological target: Nuclear receptor subfamily 1 group I member 3 (Homo sapiens) (UniProt Q14994); assay: ATG_CAR_TRANS: Attagene TRANS-FACTORIAL HepG2 Assay for human Constitutive Androstane Receptor (CAR) (AID 2282969; active = hit-call score of the fitted dose curve at least 0.9, where 1 is the maximum;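 also: activators raise reporter mRNA above DMSO so AC50 marks induction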); details: HepG2 Attagene TRANS-FACTORIAL CAR reporter
Sequence of Nuclear receptor subfamily 1 group I member 3 (Homo sapiens) (Q14994 whole entry, looked up, the tested form may be a part): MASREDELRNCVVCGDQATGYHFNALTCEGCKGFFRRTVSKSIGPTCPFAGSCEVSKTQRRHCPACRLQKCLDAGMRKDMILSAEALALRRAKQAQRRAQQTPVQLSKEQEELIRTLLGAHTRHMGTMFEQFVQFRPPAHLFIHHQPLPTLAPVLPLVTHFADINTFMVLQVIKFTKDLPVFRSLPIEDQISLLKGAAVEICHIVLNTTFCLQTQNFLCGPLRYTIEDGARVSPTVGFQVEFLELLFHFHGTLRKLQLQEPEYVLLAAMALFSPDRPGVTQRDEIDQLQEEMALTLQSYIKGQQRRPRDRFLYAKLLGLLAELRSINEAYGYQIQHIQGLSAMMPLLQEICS
Summary of the method: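 Signal is reporter mRNA induction relative to DMSO, measured 24 h after dosing by RT-PCR with fluorescent primer extension and capillary electrophoresis. Human HepG2 liver cells carried transiently transfected chimeric NR-Gal4/GAL4-UAS reporter constructs.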

[18] = biological target: Estrogen-related receptor gamma (Homo sapiens) (UniProt P62508); assay: ATG_ERRg_TRANS: Attagene TRANS-FACTORIAL HepG2 Assay for human Estrogen-Related Receptor gamma (ERRg) (AID 2282977; active = hit-call score of the fitted dose curve at least 0.9, where 1 is the maximum;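 also: hits increase reporter signal over DMSO so potencies reflect activators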); details: HepG2 Attagene TRANS reporter, ERRg transactivation
Sequence of Estrogen-related receptor gamma (Homo sapiens) (P62508 whole entry, looked up, the tested form may be a part): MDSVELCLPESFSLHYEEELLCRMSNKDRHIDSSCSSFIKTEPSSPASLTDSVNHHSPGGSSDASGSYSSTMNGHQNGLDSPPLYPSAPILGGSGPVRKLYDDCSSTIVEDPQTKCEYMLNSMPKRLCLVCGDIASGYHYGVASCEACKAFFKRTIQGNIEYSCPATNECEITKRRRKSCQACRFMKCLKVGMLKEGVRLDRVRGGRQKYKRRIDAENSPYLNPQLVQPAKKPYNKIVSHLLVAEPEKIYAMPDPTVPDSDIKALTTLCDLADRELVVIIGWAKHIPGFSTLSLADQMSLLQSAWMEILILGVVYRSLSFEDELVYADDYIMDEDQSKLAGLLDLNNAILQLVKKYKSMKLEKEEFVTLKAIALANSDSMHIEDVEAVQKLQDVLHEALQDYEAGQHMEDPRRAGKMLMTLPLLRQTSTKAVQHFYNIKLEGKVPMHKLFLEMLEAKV
Summary of the method: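 Exogenous NR-Gal4 chimera activity was assessed in HepG2 cells bearing transfected GAL4-UAS reporters. After 24 h dosing, total RNA underwent RT-PCR, fluorescent primer extension and HpaI digestion before capillary electrophoresis, with gain of signal scored against DMSO.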

Measured: AC50

OCCc1ccccc1
not listed: [13] | [14] | [15] | [16] | [17] | [18]
inactive: all other assays above

CCCCCCC(C)Nc1ccc(Nc2ccccc2)cc1 (stereo unspecified)
active: [13] 2320 nM
not listed: [3] | [6] | [14] | [15] | [16] | [17] | [18]
inactive: all other assays above

C[C@@H]1CCN(C(=O)[C@H](CCCN=C(N)N)NS(=O)(=O)c2cccc3c2NC[C@H](C)C3)[C@@H](C(=O)O)C1
not listed: [2] | [3] | [13] | [16] | [17] | [18]
inactive: all other assays above

C=C(C)[C@@H]1CC=C(C)C(=O)C1
not listed: [2] | [14] | [15] | [17] | [18]
inactive: all other assays above

CCCCCCCCCCCCCCCC(=O)OC/C=C(C)/C=C/C=C(C)/C=C/C1=C(C)CCCC1(C)C
active: [13] 2370 nM
not listed: [5] | [8] | [14] | [18]
inactive: all other assays above

CCCC(C)C(O)CC (stereo unspecified)
not listed: [2] | [14] | [17] | [18]
inactive: all other assays above

CCCC[O][Al]([O]CCCC)[O]CCCC
not listed: [14] | [15] | [16] | [17] | [18]
inactive: all other assays above

Cc1ccc(S(N)(=O)=O)cc1
not listed: [3] | [9] | [14] | [16] | [17] | [18]
inactive: all other assays above

CCCCCC(C)=O
not listed: [2] | [14] | [17]
inactive: all other assays above
